Activity calls are given as the source filed them.

This note sets out measurements from PubChem BioAssay.

Assay [1] in a line: small molecules captured by biotinylated probe aFSTL3 – biochemical, small-molecule microarray, fluorescence 635/667, stem cell growth factor project, primary screen (AID 1064).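 Also: measures binding of the biotinylated anti-FSTL3 antibody to printed compounds.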 The conditions noted are these: higher = more signal.
Assay [2] in a line: binders from COS7 lysate, DM2A8 probe, primary screen, torsin A project, cell lysate, small-molecule microarray, fluorescence 635/667 (AID 1065). The conditions noted are these: higher = more signal, COS7 lysate expressing mutant human TOR1A.
Assay [3] is described as follows: small molecules captured by biotinylated probe aFGF2 – biochemical, small-molecule microarray, fluorescence 635/667, stem cell growth factor project, primary screen (AID 1067).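 Also: measures binding of biotinylated aFGF2 protein to printed compounds on slides; z-score merges feature fluorescence and signal-to-noise across triplicate slides.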 Particulars: higher = more signal.
Assay [4] in a line: small molecules captured by biotinylated probe aFGF10 – biochemical, small-molecule microarray, fluorescence 635/667, stem cell growth factor project, primary screen (AID 1071).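 Also: score merges 667 nm spot intensity and signal to noise from triplicate slides.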 Particulars: higher = more signal.
Assay [5] deals with Neurogenic locus notch homolog protein 2 (Homo sapiens) (UniProt Q04721). Nature of the assay: small molecules binding Notch2 protein – biochemical, small-molecule microarray, 635 nm fluorescence, stem cell growth factors, primary screen (AID 1073). The conditions noted are these: higher = more signal.
The target in assay [6] is Pro-neuregulin-1, membrane-bound isoform (Homo sapiens) (UniProt Q02297). Nature of the assay: small molecules binding neuregulin-1 protein – biochemical, small-molecule microarray, fluorescence 635/667, psychiatric disease protein project, primary screen (AID 1075).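 Also: score combines 667 nm spot fluorescence with signal to noise.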 Particulars: NRG1 binding, 635 nm fluorescence, higher = more signal.
For assay [7], the system named is Neuregulin-1 EGF-like domain. Nature of the assay: small molecules binding NRG1 EGF domain – biochemical, small-molecule microarray, 635 nm fluorescence, primary screen (AID 1081).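 Also: binding of the protein to compounds printed on small-molecule microarray slides.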 The conditions noted are these: higher = more signal.
A short description of assay [8]: FRG1 expression reporter modulators in myotubes – cell-based, C2C12 myotubes, firefly/Renilla luciferase, luminescence, FRG1 inhibition for FSHD, primary screen (AID 1084). The conditions noted are these: FRG1 promoter luciferase, higher = more signal, called active from +8 up or from −8 down.
The nature of assay [9]: small molecules captured by biotinylated probe aFST – biochemical, small-molecule microarray, fluorescence 635/667, stem cell growth factor project, primary screen (AID 1086).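 Also: score merges 667 nm fluorescence with signal-to-noise of each printed compound spot.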 The conditions noted are these: higher = more signal.
Assay [10] can be described thus: binders of probe aHhip on microarray, primary screen, stem cell growth factor project, biochemical, small-molecule microarray, fluorescence 635/667 (AID 1087).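 Also: score merges spot fluorescence at 667nm with spot signal to noise ratio.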 Particulars: higher = more signal.
In assay [11] the test system is PRMT1 (protein arginine N-methyltransferase 1). Briefly: small molecules binding arginine methyltransferase PRMT1 – biochemical, small-molecule microarray, 635 nm fluorescence, primary screen (AID 1088).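 Also: binding of Prmt1 protein to compounds spotted on small-molecule microarray slides.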 The conditions noted are these: higher = more signal.
Assay [12] can be described thus: growth effects on S. cerevisiae YJM789 – YJM789 clinical isolate, OD600, 24 h, basal, primary screen (AID 1089).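 Also: growth of clinical yeast isolate S. cerevisiae YJM 789 seeded 1000 cells per well; test concentration not given here.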 The conditions noted are these: higher = more signal, called active from +8 up or from −8 down.
Assay [13] in a line: S. pombe growth modifiers, basal conditions – strain 972, OD600, 24 h, no modulator, primary screen (AID 1090).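 Also: basal condition with compound alone and no growth modifier present; test concentration not given here.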 Particulars: S. pombe 972 growth, higher = more signal, called active from +8 up or from −8 down.
The nature of assay [14]: budding yeast growth modifiers under rapamycin – strain BY4716, OD600, 96 h, primary screen (AID 1091). Also: test concentration not given here. The conditions noted are these: S. cerevisiae BY4716 + rapamycin, higher = more signal, called active from +8 up or from −8 down.
The target of assay [15] is Torsin-1A-interacting protein 2 (Homo sapiens) (UniProt Q8NFQ8). Briefly: small molecules binding lysate-expressed LULL1 – cell lysate, human LULL1 lysate, 635/667 nm fluorescence, primary screen (AID 1092).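 Also: probe is lysate of COS7 cells overexpressing human LULL1; score merges per-feature 667 nm fluorescence with signal-to-noise.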 The conditions noted are these: small-molecule microarray, hLULL1 lysate binding, 635 nm fluorescence; higher = more signal.
Assay [16] can be described thus: optical density change of DRC41 E. coli – strain DRC41, OD650, 24 h, E. coli filamentation project, primary screen (AID 1093).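 Also: MC1000 strain lacking acrAB efflux and sulA so SOS filamentation is blocked; test concentration not given here.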 The conditions noted are these: E. coli DRC41 growth, higher = more signal, called active from +8 up or from −8 down.
The nature of assay [17]: probe aLefty2 binding to arrayed compounds – biochemical, biotinylated probe, 635/667 nm fluorescence, primary screen (AID 1094).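 Also: score merges spot fluorescence near 667 nm with spot signal-to-noise ratio.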 The conditions noted are these: small-molecule microarray, higher = more signal.
Assay [18] has as its system Noggin (protein binding on small-molecule microarray). Nature of the assay: small molecules binding Noggin protein – biochemical, 635/667 nm fluorescence, primary screen (AID 1095).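 Also: score merges 667 nm feature fluorescence with signal to noise over triplicate slides.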 Particulars: 635 nm fluorescence, higher = more signal.
Assay [19] deals with Neurogenic locus notch homolog protein 3 (Homo sapiens) (UniProt Q9UM47). Nature of the assay: small molecules binding NOTCH3 protein – biochemical, 635/667 nm fluorescence, primary screen (AID 1096). The conditions noted are these: small-molecule microarray, 635 nm fluorescence, higher = more signal.
Assay [20] is described as follows: probe aEGFR binding to arrayed compounds – biochemical, biotinylated probe, 635/667 nm fluorescence, primary screen (AID 1097).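 Also: probe is a biotinylated anti-EGFR antibody binding compounds printed on slides; score combines fluorescence near 667 nm and signal to noise of each spot.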 Particulars: small-molecule microarray, higher = more signal.

Chain of Neurogenic locus notch homolog protein 3 (Homo sapiens) (Q9UM47 whole entry, looked up): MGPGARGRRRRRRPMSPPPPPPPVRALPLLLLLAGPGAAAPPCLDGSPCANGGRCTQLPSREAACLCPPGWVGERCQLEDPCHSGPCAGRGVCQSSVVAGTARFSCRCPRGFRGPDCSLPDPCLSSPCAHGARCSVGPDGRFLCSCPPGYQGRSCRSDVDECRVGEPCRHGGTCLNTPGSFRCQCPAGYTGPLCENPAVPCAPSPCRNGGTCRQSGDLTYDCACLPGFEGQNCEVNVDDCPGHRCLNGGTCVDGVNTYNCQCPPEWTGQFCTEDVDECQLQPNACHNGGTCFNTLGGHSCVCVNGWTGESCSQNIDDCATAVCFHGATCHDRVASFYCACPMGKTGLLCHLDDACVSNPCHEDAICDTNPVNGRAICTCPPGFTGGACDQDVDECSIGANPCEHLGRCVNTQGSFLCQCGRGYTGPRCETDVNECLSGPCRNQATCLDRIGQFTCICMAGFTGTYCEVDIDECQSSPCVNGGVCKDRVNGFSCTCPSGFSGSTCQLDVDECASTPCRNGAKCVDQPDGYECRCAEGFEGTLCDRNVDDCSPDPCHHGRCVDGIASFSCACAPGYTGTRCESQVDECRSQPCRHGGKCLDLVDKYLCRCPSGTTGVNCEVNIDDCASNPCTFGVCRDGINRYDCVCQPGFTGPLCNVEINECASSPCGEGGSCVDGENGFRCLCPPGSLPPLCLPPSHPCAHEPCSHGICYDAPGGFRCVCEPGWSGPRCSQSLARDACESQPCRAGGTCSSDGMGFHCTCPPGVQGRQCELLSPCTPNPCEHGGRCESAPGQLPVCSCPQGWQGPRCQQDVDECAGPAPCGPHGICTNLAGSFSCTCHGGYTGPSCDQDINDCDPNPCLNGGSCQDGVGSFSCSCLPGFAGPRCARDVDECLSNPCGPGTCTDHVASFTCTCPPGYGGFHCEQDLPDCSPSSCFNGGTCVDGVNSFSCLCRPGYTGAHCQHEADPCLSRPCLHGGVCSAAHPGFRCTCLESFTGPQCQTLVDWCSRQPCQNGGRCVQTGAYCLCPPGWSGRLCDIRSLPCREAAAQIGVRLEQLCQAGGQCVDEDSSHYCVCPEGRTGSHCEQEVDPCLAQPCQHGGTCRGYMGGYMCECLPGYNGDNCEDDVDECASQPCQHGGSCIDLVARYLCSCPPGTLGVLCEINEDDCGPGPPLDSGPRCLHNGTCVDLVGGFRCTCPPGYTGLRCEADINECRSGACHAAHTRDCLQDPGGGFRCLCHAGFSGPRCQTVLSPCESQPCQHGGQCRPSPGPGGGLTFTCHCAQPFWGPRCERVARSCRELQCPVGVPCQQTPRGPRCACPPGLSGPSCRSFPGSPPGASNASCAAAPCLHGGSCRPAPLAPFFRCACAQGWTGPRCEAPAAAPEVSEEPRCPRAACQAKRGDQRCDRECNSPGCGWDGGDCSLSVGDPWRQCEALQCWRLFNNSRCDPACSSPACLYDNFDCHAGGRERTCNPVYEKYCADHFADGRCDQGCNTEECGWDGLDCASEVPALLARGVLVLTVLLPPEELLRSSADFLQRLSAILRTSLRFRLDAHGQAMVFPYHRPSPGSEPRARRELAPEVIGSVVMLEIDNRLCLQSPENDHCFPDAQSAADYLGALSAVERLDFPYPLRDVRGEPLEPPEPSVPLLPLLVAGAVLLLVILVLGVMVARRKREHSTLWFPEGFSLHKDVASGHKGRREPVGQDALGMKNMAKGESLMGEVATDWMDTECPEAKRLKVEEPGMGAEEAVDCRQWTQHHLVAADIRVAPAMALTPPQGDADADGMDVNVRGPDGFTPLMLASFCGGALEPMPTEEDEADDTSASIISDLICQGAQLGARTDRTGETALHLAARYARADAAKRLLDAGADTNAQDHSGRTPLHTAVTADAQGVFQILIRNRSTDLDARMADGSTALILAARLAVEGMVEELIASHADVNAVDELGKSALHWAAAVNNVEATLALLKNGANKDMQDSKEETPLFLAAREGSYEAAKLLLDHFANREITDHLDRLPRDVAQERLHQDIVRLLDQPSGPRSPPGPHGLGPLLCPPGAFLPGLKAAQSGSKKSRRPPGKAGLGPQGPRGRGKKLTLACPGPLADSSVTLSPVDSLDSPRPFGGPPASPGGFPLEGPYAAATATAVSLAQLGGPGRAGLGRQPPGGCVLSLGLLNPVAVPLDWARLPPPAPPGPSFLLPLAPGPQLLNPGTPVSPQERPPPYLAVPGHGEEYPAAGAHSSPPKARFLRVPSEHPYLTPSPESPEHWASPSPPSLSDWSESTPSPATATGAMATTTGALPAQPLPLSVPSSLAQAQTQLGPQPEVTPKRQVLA
Chain of Pro-neuregulin-1, membrane-bound isoform (Homo sapiens) (Q02297 whole entry, looked up, the tested form may be a part, canonical isoform): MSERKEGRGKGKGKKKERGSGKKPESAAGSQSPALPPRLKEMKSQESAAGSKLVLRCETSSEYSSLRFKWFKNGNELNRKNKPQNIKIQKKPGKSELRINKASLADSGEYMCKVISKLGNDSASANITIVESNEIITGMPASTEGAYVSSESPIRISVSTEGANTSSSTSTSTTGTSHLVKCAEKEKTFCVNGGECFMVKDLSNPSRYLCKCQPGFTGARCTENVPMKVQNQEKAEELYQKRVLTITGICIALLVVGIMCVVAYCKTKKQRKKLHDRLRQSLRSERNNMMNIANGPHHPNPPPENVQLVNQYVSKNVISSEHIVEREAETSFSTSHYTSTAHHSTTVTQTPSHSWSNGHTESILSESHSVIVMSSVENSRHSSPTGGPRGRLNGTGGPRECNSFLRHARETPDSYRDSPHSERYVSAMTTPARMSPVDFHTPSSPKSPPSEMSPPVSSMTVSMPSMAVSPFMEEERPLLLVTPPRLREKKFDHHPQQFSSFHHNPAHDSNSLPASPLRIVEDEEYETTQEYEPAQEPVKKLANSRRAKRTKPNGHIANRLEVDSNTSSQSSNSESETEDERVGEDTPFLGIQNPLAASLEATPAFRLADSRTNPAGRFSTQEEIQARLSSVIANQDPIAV
Chain of Torsin-1A-interacting protein 2 (Homo sapiens) (Q8NFQ8 whole entry, looked up): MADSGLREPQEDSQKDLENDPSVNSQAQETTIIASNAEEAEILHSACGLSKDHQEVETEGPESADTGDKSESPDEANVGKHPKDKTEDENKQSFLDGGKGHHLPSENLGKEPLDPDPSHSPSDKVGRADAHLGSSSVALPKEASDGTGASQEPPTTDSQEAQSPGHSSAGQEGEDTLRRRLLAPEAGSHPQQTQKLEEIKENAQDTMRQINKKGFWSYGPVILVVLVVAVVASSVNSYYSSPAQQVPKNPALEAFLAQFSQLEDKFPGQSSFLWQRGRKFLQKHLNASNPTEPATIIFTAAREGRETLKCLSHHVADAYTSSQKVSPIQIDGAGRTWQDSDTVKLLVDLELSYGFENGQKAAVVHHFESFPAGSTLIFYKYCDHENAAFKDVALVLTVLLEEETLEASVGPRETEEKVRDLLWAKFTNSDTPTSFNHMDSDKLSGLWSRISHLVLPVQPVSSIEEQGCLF

Consider `CC(C)=CCN[C@H](CO)c1ccccc1`, for which the composite z-score in assay [1] was -0.122; in assay [2] it was -0.428; in assay [3], -0.0732; in assay [4], 0.897; in assay [5], 0.794; in [6], -0.419. The composite z-score was 0.249 in [7]; -0.0489 in assay [9]; 0.0129 in assay [10]; -0.198 in assay [11]; 0.138 in assay [15]; -0.236 in assay [17]. The composite z-score in assay [18] is 0.346; in assay [19], -0.0083; in [20], -0.203. Besides, the z-score was 1.07 (inactive) in assay [8]; -0.613 (inactive) in assay [12]; -4.99 (inactive) in assay [13]; -1.32 (inactive) in assay [14]; -0.291 (inactive) in [16].

With `COc1ccccc1CN1C(=O)c2ccccc2[C@@H](C(=O)NC2CC2)[C@@H]1c1ccc(CO)cc1`, the composite z-score in assay [1] was 0.11; in assay [2] it was 0.293; in assay [3] it was 0.0233; in assay [4] it was 0.986; in [5], 1.48; in assay [6], 1.12. The composite z-score is 1.29 in assay [7]; 0.592 in assay [9]; 0.075 in assay [10]; 1.54 in [11]; 2.28 in [15]; 0.488 in assay [17]. For the same molecule, the composite z-score in [18] is 1.47; in assay [19] it was 1.06; in [20], 0.194. Besides, the z-score is -3.17 (inactive) in assay [8]; 0.827 (inactive) in assay [12]; -0.392 (inactive) in assay [13]; 0.344 (inactive) in [14]; 0.772 (inactive) in assay [16].

Turning to `COc1cc2c(cc1OC)CN(C(=O)[C@@H]1[C@H]3C(=O)O[C@H](c4ccccc4)[C@H](c4ccccc4)N3[C@H](c3ccccc3OCCO)[C@@]13C(=O)Nc1ccc(C#CCCO)cc13)CC2`, the composite z-score is 0.718 in [1]; 0.531 in assay [2]; -0.152 in assay [3]; 0.671 in [4]; 0.626 in assay [5]; 0.86 in assay [6]. The composite z-score is 1.23 in assay [7]; 1.25 in assay [9]; 0.0458 in assay [10]; 1.56 in [11]; 3.02 in [15]; -0.108 in [17]. Besides, the composite z-score is 0.772 in assay [18], 1.08 in [19] and -0.0624 in assay [20]. The z-score was 0.876 (inactive) in [8]; 1.47 (inactive) in assay [12]; -1.3 (inactive) in assay [13]; 2.22 (inactive) in assay [14]; 1.15 (inactive) in [16].

Regarding `CC(C)CNC(=O)[C@@]1(Cc2ccccc2I)c2ccccc2C(=O)N(C2CCCCC2)[C@H]1c1ccc(CO)cc1`, the composite z-score in assay [1] was determined as 0.654; in assay [2], 1.26; in assay [3] it was 0.162; in assay [4], 0.685; in [5] it was 0.142; in [6] it was 0.925. The composite z-score in [7] came to 1.05; in [9] it was 0.481; in assay [10], 0.702; in assay [11], 1.57; in [15], 1.28; in [17], 0.164. In addition, the composite z-score in [18] is -0.235; in [19] it was 0.497; in assay [20], 0.0066. The z-score was -3.41 (inactive) in assay [8]; -1.32 (inactive) in assay [12]; -0.597 (inactive) in assay [13]; 0.153 (inactive) in [14]; -0.518 (inactive) in [16].

Turning to `O=C1C2C=CC(C(O)c3cccc4ccccc34)N(Nc3ccccc3F)C2C(=O)N1c1ccccc1` (stereo not given), the composite z-score in assay [1] was 0.154; in assay [2], -0.371; in assay [3], -0.0209; in [4], 0.64; in assay [5], 1.67; in [6], 1.27. For the same molecule, the composite z-score is 1.23 in [7]; 1.23 in assay [9]; -0.0672 in [10]; 1.54 in assay [11]; 3.69 in [15]; 0.13 in assay [17]. Also, the composite z-score came out at 0.0926 in assay [18], 1.12 in [19] and 0.222 in assay [20]. Besides, the z-score was 0.856 (inactive) in assay [8]; 0.0692 (inactive) in [12]; 0.865 (inactive) in assay [13]; 1.01 (inactive) in assay [14]; -0.316 (inactive) in assay [16].

Turning to `CCS[C@H]1[C@@H](C(=O)O)[C@H](c2ccc(C)cc2)N(S(=O)(=O)c2ccc(C)cc2)[C@@H]1CC`, the composite z-score in assay [1] was -0.21; in assay [2], -0.0564; in [3] it was 0.0288; in assay [4] it was 1.1; in assay [5], 1.36; in [6], 1.84. Besides, the composite z-score in assay [7] stood at 1.36; in assay [9], 1.56; in assay [10], 0.201; in assay [11] it was 0.811; in assay [15], 3.26; in [17] it was 0.105. The composite z-score was -0.0193 in assay [18], 1.11 in assay [19] and -0.0563 in [20]. Also, the z-score in [8] is -3.15 (inactive); in assay [12], -0.406 (inactive); in assay [13] it was 0.588 (inactive); in assay [14], -0.0003 (inactive); in assay [16], 0.401 (inactive).

As to `C=CC[C@@]12N=C(c3ccc(OCCCO)cc3)O[C@@H]1c1ccccc1N(C)C2=O`, the composite z-score in assay [1] came to 0.463; in [2], 0.233; in [3], 0.128; in assay [4] it was 0.638; in assay [5] it was 0.8; in assay [6] it was 1.38. For the same molecule, the composite z-score in assay [7] was 1.31; in assay [9], 0.593; in assay [10], 0.0972; in assay [11], 1.55; in assay [15], 2.93; in assay [17], 0.246. The composite z-score in assay [18] was determined as 1.75; in assay [19], 0.997; in assay [20], 0.0499. Moreover, the z-score in [8] is 1.72 (inactive); in assay [12], 0.501 (inactive); in [13], -5.65 (inactive); in [14], 0.432 (inactive); in [16], 0.671 (inactive).

For the molecule `COC(=O)[C@@]1(Cc2ccc(OC)cc2)[C@H]2c3cc(C(=O)N(C)C)n(Cc4ccccn4)c3C[C@H]2CN1C(=O)c1ccccc1`, the composite z-score in assay [1] was 1.19; in [2] it was 2.08; in [3] it was 0.0395; in assay [4], -0.175; in assay [5], 1.4; in assay [6] it was 2.35. Moreover, the composite z-score in assay [7] was 0.89; in assay [9], 0.852; in [10] it was 0.408; in [11], -1.12; in assay [15], 3.08; in [17], 0.282. Further, the composite z-score in [18] is -1.12; in [19], 0.0171; in [20], -0.0355. Further, the z-score is 0.0734 (inactive) in assay [8]; 0.0106 (inactive) in assay [12]; 0.785 (inactive) in assay [13]; 0.144 (inactive) in [14]; -0.621 (inactive) in assay [16].

Turning to `CNS(=O)(=O)c1ccc(C)cc1`, the composite z-score is -0.366 in [1]; 0.182 in assay [2]; -0.14 in [3]; 0.248 in assay [4]; 0.192 in [5]; -0.0687 in assay [6]. In addition, the composite z-score in assay [7] is 0.314; in assay [9], 0.209; in assay [10] it was -0.0346; in assay [11], 1.14; in [15], 0.283; in [17], -0.165. In addition, the composite z-score in assay [18] was 1.19; in assay [19], 0.629; in [20], -0.101. In addition, the z-score is -0.443 (inactive) in assay [8]; -2.29 (inactive) in assay [12]; -2.38 (inactive) in assay [13]; -0.719 (inactive) in assay [14]; 2.55 (inactive) in assay [16].

Take `Cc1nc2cc(Br)ccc2c(=O)o1`: the composite z-score in assay [1] is -0.296; in [2], -0.185; in assay [3] it was -0.158; in [4], 0.497; in assay [5] it was 1.1; in assay [6], 0.226. Further, the composite z-score was 0.861 in assay [7]; 1.04 in assay [9]; 0.0383 in [10]; 0.648 in assay [11]; 1.27 in assay [15]; -0.082 in assay [17]. Further, the composite z-score in assay [18] came to 0.198; in [19] it was 1.04; in [20] it was 0.104. In addition, the z-score in [8] is 0.845 (inactive); in [12], -0.764 (inactive); in assay [13] it was 0.597 (inactive); in [14] it was -1.07 (inactive); in [16], -1.07 (inactive).
